This is a sample that favours compounds with a hit; in the whole collection about 3% have one here.
NALP1 inh = inhibitors of NALP1 inflammasome in yeast; inhibition, % at 10 µM; S. cerevisiae NALP1/ASC/caspase-1 growth, X-gal OD620, 72 h; 280,000 compounds, 0.61% hits; in the data active = inhibition mostly above about 24%, no sharp cut-off; inactive = mostly below about 32%
CHT allo act = allosteric activators of human choline transporter CHT. Q9GZV3. B-score at 10 µM. CHT-expressing cells, membrane potential dye, choline EC20; stronger effect = higher value; LV-AA mutant CHT in HEK293 cells. 310,000 compounds, 0.49% hits. AID 488977;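 active = initial fluorescence not abnormally high and integrated response B-score, plate-corrected, over 3 SD above library mean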
Target sequence (Q9GZV3 whole entry, looked up): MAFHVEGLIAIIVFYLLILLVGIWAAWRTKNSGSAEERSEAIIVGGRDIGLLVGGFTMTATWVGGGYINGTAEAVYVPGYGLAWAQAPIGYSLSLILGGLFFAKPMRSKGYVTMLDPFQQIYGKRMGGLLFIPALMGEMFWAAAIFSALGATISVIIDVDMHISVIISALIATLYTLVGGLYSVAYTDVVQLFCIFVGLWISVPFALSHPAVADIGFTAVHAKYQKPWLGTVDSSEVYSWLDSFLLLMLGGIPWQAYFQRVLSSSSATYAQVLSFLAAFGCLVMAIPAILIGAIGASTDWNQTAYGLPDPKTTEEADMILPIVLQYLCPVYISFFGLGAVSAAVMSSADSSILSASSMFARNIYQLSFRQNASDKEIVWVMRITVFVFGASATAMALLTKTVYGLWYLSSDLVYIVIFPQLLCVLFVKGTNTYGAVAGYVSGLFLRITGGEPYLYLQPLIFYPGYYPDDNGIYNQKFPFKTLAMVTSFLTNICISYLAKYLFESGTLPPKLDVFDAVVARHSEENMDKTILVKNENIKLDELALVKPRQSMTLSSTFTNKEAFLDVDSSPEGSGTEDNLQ
CHT inh = inhibitors of human choline transporter CHT | B-score at 10 µM | CHT-expressing cells, membrane potential dye, choline response; stronger effect = lower value | 310,000 compounds, 0.86% hits | AID 488975;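 active = B-score over 3 SD under the library average, and starting fluorescence ratio not unusually high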;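 note: choline stimulus applied at its EC90 after an EC20 pre-addition; B-score computed on integrated fluorescence ratio after choline addition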
Bfl-1 A1 inh = inhibitors of the anti-apoptotic protein A1, read as caspase activation; MEF A1-2A-BIM cells, Caspase-Glo 3/7 luminescence, 3 h; percent of clofoctol response, vehicle zero; 330,000 compounds, 0.066% hits; caspase activation, % (test concentration not listed);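 active = over half of replicate activation scores above 10%, or exactly half above 10 with the replicate mean above 10; inconclusive = replicate mean below 10 yet half the replicates above 10; inactive = over half of replicates below 10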
Mot1-301 SUMO = SUMOylation pathway inhibition by Mot1-301 growth rescue. AID 2716. 320,000 compounds, 1% hits. growth rescue, % at 18.8 µM. S. cerevisiae Mot1-301 growth rescue, ATP luminescence, 38.5C; percent above DMSO median, 100 means doubled;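 active = every valid replicate shows activation above 250% relative to neutral control wells; inactive = the rest, any valid replicate at or below 250%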;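 note: OY570 slx delta 5 strain wells were the positive control but not used for scaling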
NALP3 yeast inh = blocks the NALP3 inflammasome reconstituted in yeast. Yeast reconstituted NLRP3/ASC/caspase-1, beta-gal luminescence, 24 h. inhibition, % at 10 µM. 330,000 compounds, 0.39% hits;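 active = inhibition of 50% or more; inactive = inhibition below 50%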;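 note: plate controls were induced DMSO wells for no effect and uninduced yeast grown without galactose for full effect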
CHT block conf = human CHT inhibition, confirmatory screen | 2,400 compounds, 70% hits | CHT activity remaining % of control (stronger effect = lower value), % at 10 µM | shares compounds with CHT inh | CHT-expressing cells, choline membrane potential dye; LV-to-AA substituted CHT, HEK293 cells;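 active = choline transporter activity left, mean of duplicates at 10 µM, below buffer-only control mean minus 3 SD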;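 note: depolarization triggered by choline at its EC90 following an EC20 pre-addition; 0% = hemicholinium-3 full block and 100% = buffer-only control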
HEK293 MPD ctr = CHT inhibitor counter-screen hit in parental HEK293 cells | 2,400 compounds, 4% hits | shares compounds with CHT inh | membrane potential dye, choline response; active = decrease or increase beyond buffer ±3SD | membrane potential ratio readout (active if shifted either direction beyond buffer ±3SD; no single direction) at 10 µM;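 note: parental cells lack the transporter so any hit is non-specific; ratio is peak minus trough fluorescence over baseline after EC90 choline challenge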
An asterisk follows results filed as active; i = inactive; ? = inconclusive; . = no result given.

SMILES | NALP1 inh | CHT allo act | CHT inh | Bfl-1 A1 inh | Mot1-301 SUMO | NALP3 yeast inh | CHT block conf | HEK293 MPD ctr
Cc1ccc(Cn2c(CN(C)Cc3ccccc3)nc3c2c(=O)n(C)c(=O)n3C)cc1 | 20 | i | i | 0 | -2 | 8 | . | .
NC(=S)N/N=C1/CCSc2ccc3ccccc3c21 | -7 | i | -5.6* | -1 | 41 | 7 | 68%* | i
Cc1ccccc1CNS(=O)(=O)c1ccc2c(c1)OCCO2 | 19 | i | -5.8* | . | . | 12 | 64%* | i
Cc1cccc(C(=O)NNC2=C(C(=O)C(F)(F)F)CCC2)c1O | -7 | i | -7.9* | -2 | 6 | 7 | 37%* | i
CCOC(=O)N1CCC(Nc2ncnc3c2cnn3-c2ccc(C)cc2C)CC1 | 37 | i | -6.9* | -1 | 10 | 0 | i | i
COc1cc(C)c(Br)cc1S(=O)(=O)N1CCCC1 | 16 | i | -5.1* | 1 | -9 | 5 | i | i
Cc1ccc(S(=O)(=O)Oc2cccc(/C=N/n3cnnc3)c2)cc1 | 19 | i | -10* | 1 | -10 | 9 | 56%* | i
Fc1ccc(-c2nc3c(-c4ccccc4)cnn3cc2CCN2CCOCC2)cc1 | 16 | i | -10* | -1 | 7 | 4 | 22%* | i
CCOc1c2ccc(C(=O)NC3CCCc4ccccc43)cc2nn1C (configuration not stated) | 20 | i | i | 2 | 101 | 6 | . | .
Oc1c(Br)cc(Br)cc1C=Nc1ccc2c(c1)OCO2 | 58 | i | -6.4* | -1 | 388 | 42 | i | i
CCn1nc(C)c(CN2CCC(Oc3ccc(C(=O)N4CCCC4)cc3)CC2)c1C | -6 | i | i | 0 | 28 | 12 | . | .
O=C1CCC(C(=O)N2CCCCO2)CN1Cc1cccc(F)c1 (configuration not stated) | 12 | i | i | -1 | 19 | -2 | . | .
Cc1sc(NC(=O)C2=COCCO2)nc1-c1ccc(F)cc1 | . | i | i | 0 | . | 43 | . | .
Cc1ccc(S(=O)(=O)N(C)C)cc1NC(=O)C1CCCCN1S(=O)(=O)c1ccccc1 (configuration not stated) | . | . | . | 1 | 1 | 10 | . | .
COC(=O)COc1ccc(S(=O)(=O)N2CCN(c3ccccc3F)CC2)cc1 | 22 | i | -5.2* | 0 | -8 | -12 | i | i
N=c1c(C(=O)NC2CCCC2)cc2c(=O)n3ccccc3nc2n1Cc1ccccc1 | 18 | i | i | 0 | -43 | 13 | . | .
C=CC(=O)Nc1ccc(N(C)c2ccnc(Nc3ccc(N4CCN(C)CC4)cc3)n2)cc1 | . | . | . | . | . | 15 | . | .
Cc1ccc2c(COC(=O)C3CSC4(C)CCC(=O)N34)cc(=O)oc2c1C (configuration not stated) | . | . | . | -1 | 7 | 6 | . | .
COc1cccc(CN2CCCC(C(=O)c3ccc4c(c3)OCO4)C2)c1OC (configuration not stated) | 0 | i | -12* | -1 | -22 | 0 | i | i
O=C(Nc1nc2ccc(S(=O)(=O)N3CCCCC3)cc2s1)c1cccnc1 | 11 | i | -5.5* | -1 | -1 | -11 | 49%* | i
Cc1cccc(CS(=O)(=O)c2ncc(Cl)c(C(=O)Nc3c(C)cccc3C)n2)c1 | -4 | i | i | . | . | 7 | . | .
CSc1ccccc1OCc1cc(C(=O)N(C)Cc2ccncn2)no1 | 14 | i | i | 0 | 19 | 21 | . | .
CC(c1ccccc1)C1CC(=O)N(c2ccccc2)C1=O (configuration not stated) | 2 | i | i | 0 | -19 | 24 | . | .
CCOC(=O)c1c(NC(=O)C2C3C=CC(C3)C2C(=O)O)sc2c1CCC(CC)C2 (configuration not stated) | 28 | i | -5* | 0 | -11 | 11 | 27%* | i
CCOC(=O)C1CCN(C(=O)Cc2ccc(-c3ccccc3)cc2)CC1 | 23 | i | i | 0 | -1 | 18 | . | .
SMILES | NALP1 inh | CHT allo act | CHT inh | Bfl-1 A1 inh | Mot1-301 SUMO | NALP3 yeast inh | CHT block conf | HEK293 MPD ctr
Cc1ccc[n+](CC(=O)c2ccc(-c3ccccc3)cc2)c1 | -11 | i | -11* | 0 | 4 | 22 | i | i
CCC(C)CCCCNC1=NCCS1 (configuration not stated) | 26 | i | i | 0 | -11 | 2 | . | .
O=C1NC(Cc2ccccc2)c2nc3ccc(Br)cc3c(=O)n2-c2cc(Cl)ccc21 (configuration not stated) | . | . | . | 0 | -22 | -2 | . | .
CCCn1c(SCc2cc(=O)oc3ccc4ccccc4c23)n[nH]c1=O | -5 | i | -5.4* | 0 | -6 | 10 | i | i
CCOC(=O)c1sc(NC(=O)CCN2C(=O)c3cccc([N+](=O)[O-])c3C2=O)c(C(=O)OCC)c1C | 31 | i | -7.4* | -1 | 6 | 33 | 56%* | i
CCCCn1nc2cc(C(=O)NC3CCCc4ccccc43)ccc2c1OCC (configuration not stated) | -5 | i | -9.6* | 0 | 3 | 16 | 21%* | i
CC(/C=C1\SC(=S)N(NS(=O)(=O)c2ccc(C)cc2)C1=O)=C\c1ccccc1 | . | i | i | 0 | -7 | -14 | . | .
Cc1cc2c(NCc3ccccc3)ncnc2s1 | 12 | i | i | 0 | 15 | 36 | . | .
CCCc1ccc(OCc2ccc(C(=O)NCc3cccnc3)o2)c(OC)c1 | 7 | i | -5.7* | 0 | -6 | 0 | 68%* | i
O=c1oc(CCO)cc2ccc(Br)cc12 | . | . | . | 0 | 4 | 22 | . | .
COc1ccc(-n2c(C)cc(C(=O)CSc3nnc(-c4ccoc4C)n3C)c2C)cc1 | -2 | i | -5.1* | 1 | 8 | 1 | 66%* | i
O=C(C[n+]1cccc2ccccc21)c1ccc(Br)cc1 | 11 | i | -9.3* | 1 | -3 | 18 | 26%* | i
Oc1c(Br)cc(Br)cc1C=Nc1ccc2c(c1)OCCO2 | 14 | i | -5.3* | 0 | . | 44 | i | i
O=c1ccn(Cc2ccccc2)c2ccccc12 | 2 | i | i | 0 | 6 | 8 | . | .
